Reference: PubChem BioAssay (NCI)
The panel holds about 83,000 compounds, 20% with a hit somewhere; the sample as a whole holds those more often.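 Assay: single dose, 48 h. Readout: percent growth (0 = no net growth; negative = cell death). Active: <10.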 A number with no mark means an inactive call. Calls of active or inactive are those of the source.

Tests used:
Experiment in all cases: NCI-60 one-dose screen, 48 h (100 = growth as untreated, 0 = no growth, -100 = all killed)
[1] = tested on: SK-MEL-2 melanoma; settings: 10 µM unless noted
[2] = tested on: EKVX NSCLC; settings: 10 µM unless noted
[3] = tested on: SN12C renal; settings: 10 µM unless noted
[4] = tested on: UO-31 renal; settings: 10 µM unless noted
[5] = tested on: ACHN renal; settings: 10 µM unless noted
[6] = tested on: CAKI-1 renal; settings: 10 µM unless noted
[7] = tested on: A498 renal; settings: 10 µM
[8] = tested on: HL-60(TB) leukemia; settings: 10 µM unless noted
[9] = tested on: CCRF-CEM leukemia; settings: 10 µM unless noted
[10] = tested on: MOLT-4 leukemia; settings: 10 µM unless noted
[11] = tested on: SR leukemia; settings: 10 µM unless noted
[12] = tested on: RPMI-8226 leukemia; settings: 10 µM unless noted
[13] = tested on: OVCAR-8 ovarian; settings: 10 µM unless noted
[14] = tested on: OVCAR-5 ovarian; settings: 10 µM unless noted
[15] = tested on: OVCAR-4 ovarian; settings: 10 µM unless noted
[16] = tested on: SK-OV-3 ovarian; settings: 10 µM unless noted
[17] = tested on: IGROV1 ovarian; settings: 10 µM unless noted
[18] = tested on: OVCAR-3 ovarian; settings: 10 µM unless noted
[19] = tested on: HS 578T breast; settings: 10 µM unless noted
[20] = tested on: TK-10 renal; settings: 10 µM unless noted

| SMILES | growth [1] | growth [2] | growth [3] | growth [4] | growth [5] | growth [6] | growth [7] | growth [8] | growth [9] | growth [10] | growth [11] | growth [12] | growth [13] | growth [14] | growth [15] | growth [16] | growth [17] | growth [18] | growth [19] | growth [20] |
| --- | --- | --- | --- | --- | --- | --- | --- | --- | --- | --- | --- | --- | --- | --- | --- | --- | --- | --- | --- | --- |
| COC(=O)[C@H](Cc1ccccc1)NNC(=O)c1csc([C@@H](C[C@H](C(C)C)N(C)C(=O)[C@@H](NC(=O)[C@H]2CCCCN2C)C2CC2)OC(C)=O)n1 | 30.6% | 29.9% | 24.3% | 42.8% | 24.8% | 21.4% | -3.69% (active) | -55.4% (active) | -2.7% (active) | 7.86% (active) | 5.77% (active) | 7.38% (active) | 24.1% | 32.5% | 41.3% | 19.8% | 27.4% | 4.06% (active) | 9.52% (active) |  |
| C[C@]12CC[C@@H]3c4ccc(Oc5nc(N6CC6)nc(N6CC6)n5)cc4CC[C@H]3[C@@H]1CCC2=O | 56.4% |  | 21.5% | 28.6% | 16.3% | 10.9% | -18.5% (active) | -35.6% (active) | 3.37% (active) | -25.2% (active) | -5.09% (active) | 0.429% (active) | 36.4% | 101% | 31.6% | 36.1% | 27.8% | 15.6% | 45.4% | 59.6% |
| COC(=O)[C@H](Cc1ccccc1)NC(=O)c1csc([C@@H](C[C@H](C(C)C)N(C)C(=O)[C@@H](NC(=O)[C@H]2CCCCN2C)C2CC2)OC(C)=O)n1 | 15.3% | 29.9% | 21.6% | 35.9% | 28.9% | 24.1% | -7.28% (active) | -43.1% (active) | 2.68% (active) | 10.1% | 6.23% (active) | 10.3% | 17% | 32.3% | 49.7% | 4.51% (active) | 29.1% | -21.4% (active) | 6.85% (active) |  |
| O=C1NC(=O)C(=Cc2cn(CCCCCCn3c4ccccc4c(=O)c4ccccc43)c3ccccc23)C(=O)N1 | 94% | 89.8% | 91.1% | 63.9% | 101% | 97.6% | -49.3% (active) | 78.7% | 80.6% | 63.2% | 93.5% | 76.2% | 91.8% | 22.6% | 85.8% | 77.5% | 79.2% | 99.2% | 103% |  |
| CCC(O)(CN)c1ccccc1 (stereo unspecified) | 97.7% | 98.3% |  | 89.7% | 105% | 96.3% | 86.7% | 101% | 90.1% | 105% | 100% | 102% | 97% | 105% | 111% | 98.4% | 97.9% | 114% | 102% | 101% |
| Nc1ncnc2n[nH]nc12 | 12.5% | 66.7% |  | 35.9% | 46.5% | 40.1% | 51.4% | 83.5% | 80.7% | 86.4% | 63.1% | 43.1% | 57.8% | 59.3% | 57.6% | 13.1% | 52.2% | 75.1% | 94.7% | 61% |
| O=C1C(N2CC2)=C(N2CC2)C(=O)C(N2CC2)=C1N1CC1 | -24.2% (active) | 22.9% |  | -56.2% (active) | -45.9% (active) | 7.04% (active) | -75.4% (active) | 21.8% | 39.2% | 32.9% | 2.9% (active) | 37.7% | 0.671% (active) | -60.6% (active) | 51.7% | -30.6% (active) | -23.5% (active) | 4.7% (active) | 14.3% | 2.35% (active) |
| CCCC(C)C1(CC)C(=O)NC(=O)N(C)C1=O (stereo unspecified) | 85.4% | 105% |  | 82.3% | 107% | 95.7% | 91.8% |  | 93.9% | 101% | 95% | 103% | 98.8% | 109% | 108% | 89.3% | 96.6% | 108% | 99.4% | 92.6% |
